# PubChem BioAssay (EPA / NIEHS)
# Results filed as inconclusive are left out. Active and inactive are the calls of the source. The calls were made as follows, unless noted: active = hit-call score of the fitted dose curve at least 0.9, where 1 is the maximum; inactive = score below 0.9.
# What was measured:
# [1] = target: human Vitamin D Receptor (VDR), VDR (gene 7421) (UniProt P11473); test: ATG_VDR_TRANS: Attagene TRANS-FACTORIAL HepG2 Assay for human Vitamin D Receptor (VDR) (AID 2283022; active = hit-call score of the fitted dose curve at least 0.9, where 1 is the maximum)
# Summary of the method: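 Fluorescence of labelled reporter cDNA fragments, resolved by capillary electrophoresis, gives mRNA induction after 24 h treatment of HepG2 cells carrying transfected Gal4-fusion reporter units. Activity is fitted in the positive direction with DMSO as baseline.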
# [2] = BSK_3C_SRB: Viability Assessment in the BioMAP Diversity Plus: 3C Assay (AID 2283023); conditions: primary human endothelial cells (HUVEC);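 also: fitted both ways against DMSO so a hit may be signal rise or drop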
# Summary of the method: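 Cells were dosed with chemical, cultured 24 h, fixed with 10% TCA, stained with 0.1% SRB and read at 560 nm. Human umbilical vein endothelium was used; DMSO served as negative control and baseline.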
# [3] = read-out: Matrix Metallopeptidase 1 (MMP1), MMP1 (gene 4312); test: BSK_BE3C_MMP1: BioMAP Diversity Plus: BE3C Assay for Matrix Metallopeptidase 1 (MMP1) Biomarker Activity (AID 2283024); conditions: primary human bronchial epithelial cells; actives raise or lower the signal
# Summary of the method: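 Human bronchial epithelial cells (BE3C system) exposed to compound for 24 h; MMP1 then quantified by ELISA. Activity was fitted in both directions relative to DMSO.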
# [4] = read-out: Pselectin, SELP (gene 6403); test: BSK_4H_Pselectin: BioMAP Diversity Plus: 4H Assay for Pselectin Biomarker Activity (AID 2283026); conditions: primary human endothelial cells (HUVEC); actives raise or lower the signal
# Summary of the method: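 ELISA read-out of P-selectin on human umbilical vein endothelium after 24 h of dosing. Values derive from bidirectional fitting relative to DMSO. Parallel SRB protein staining flagged overt cytotoxicity.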
# [5] = BSK_BE3C_SRB: Viability Assessment in the BioMAP Diversity Plus: BE3C Assay (AID 2283028); conditions: primary human bronchial epithelial cells
# Summary of the method: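 Overt cytotoxicity was assessed as total protein in confluent human primary bronchial epithelial cultures 24 h after chemical addition, using 0.1% sulforhodamine B staining read at 560 nm.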
# [6] = read-out: Thrombomodulin, THBD (gene 7056); test: BSK_3C_Thrombomodulin: BioMAP Diversity Plus: 3C Assay for Thrombomodulin Biomarker Activity (AID 2283029); conditions: primary human endothelial cells (HUVEC); actives raise or lower the signal
# Summary of the method: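 Read-out is ELISA of thrombomodulin on human umbilical vein endothelium 24 h after chemical dosing. Gain or loss of signal is scored relative to DMSO. Overt cytotoxicity is checked in parallel cultures by sulforhodamine B staining.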
# [7] = read-out: Urokinase-type plasminogen activator receptor (uPAR), PLAUR (gene 5329); test: BSK_4H_uPAR: BioMAP Diversity Plus: 4H Assay for Urokinase-type plasminogen activator receptor (uPAR) Biomarker Activity (AID 2283030); conditions: primary human endothelial cells (HUVEC); actives raise or lower the signal
# Summary of the method: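 Chemicals are dosed onto human vascular endothelial primary cells (umbilical vein). After 24 h, uPAR is read by ELISA. Gain or loss of signal is fitted relative to DMSO.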
# [8] = read-out: Vascular endothelial growth factor receptor 2 (Homo sapiens) (UniProt P35968); test: BSK_4H_VEGFRII: BioMAP Diversity Plus: 4H Assay for Vascular endothelial growth factor receptor 2 (VEGFR2) Biomarker Activity (AID 2283031); conditions: primary human endothelial cells (HUVEC); actives raise or lower the signal;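 as to AC50: cell-surface VEGFR2 protein level quantified by ELISA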
# Summary of the method: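 VEGFRII levels on human vascular endothelial primary cells were determined by ELISA at 24 hours post-dosing, with gain- or loss-of-signal fitted against DMSO controls.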
# [9] = read-out: Human Leukocyte Antigen - DR isotype (HLADR), HLA-DRA (gene 3122); test: BSK_BE3C_HLADR: BioMAP Diversity Plus: BE3C Assay for Human Leukocyte Antigen - DR isotype (HLADR) Biomarker Activity (AID 2283032); conditions: primary human bronchial epithelial cells; actives raise or lower the signal
# Summary of the method: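 ELISA read-out of HLA-DR on human lung bronchial epithelial primary cells, measured 24 h post-dosing. Both increases and decreases were scored relative to DMSO vehicle.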
# [10] = read-out: Vascular cell adhesion molecule 1 (VCAM1), VCAM1 (gene 7412); test: BSK_4H_VCAM1: BioMAP Diversity Plus: 4H Assay for Vascular cell adhesion molecule 1 (VCAM1) Biomarker Activity (AID 2283033); conditions: primary human endothelial cells (HUVEC); actives raise or lower the signal;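 as to outcome: cell-surface VCAM-1 protein measured by ELISA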
# Summary of the method: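 ELISA read-out of VCAM-1 on human umbilical vein endothelium 24 hours after chemical dosing; gain or loss of signal was fitted relative to DMSO, with sulforhodamine B staining of parallel cultures flagging overt cytotoxicity.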
# [11] = read-out: Interferon-gamma inducible Protein 10 (IP10), CXCL10 (gene 3627); test: BSK_BE3C_IP10: BioMAP Diversity Plus: BE3C Assay for Interferon-gamma inducible Protein 10 (IP10) Biomarker Activity (AID 2283034); conditions: primary human bronchial epithelial cells; actives raise or lower the signal
# Summary of the method: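 Chemical is dosed onto human lung bronchial epithelial primary cells, cultures are incubated 24 h, and IP-10 is then quantified by ELISA. Gain or loss of signal is fitted in both directions relative to DMSO.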
# [12] = read-out: Monokine induced gamma interferon (MIG), CXCL9 (gene 4283); test: BSK_BE3C_MIG: BioMAP Diversity Plus: BE3C Assay for Monokine induced gamma interferon (MIG) Biomarker Activity (AID 2283035); conditions: primary human bronchial epithelial cells; actives raise or lower the signal;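 also: MIG protein measured by ELISA in BE3C cultures after 24 h of dosing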
# Summary of the method: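 ELISA read-out of MIG in human lung bronchial epithelial primary cultures, 24 h post-dosing. Bidirectional curve fit vs DMSO baseline.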
# [13] = read-out: Plasminogen activator inhibitor-1 (PAI1), SERPINE1 (gene 5054); test: BSK_BE3C_PAI1: BioMAP Diversity Plus: BE3C Assay for Plasminogen activator inhibitor-1 (PAI1) Biomarker Activity (AID 2283037); conditions: primary human bronchial epithelial cells; actives raise or lower the signal
# Summary of the method: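 Primary human lung bronchial epithelial cells; chemical dosing; 24 h; PAI-1 measured by ELISA; bidirectional fit referenced to DMSO as negative control.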
# [14] = read-out: urokinase plasminogen activator (uPA), PLAU (gene 5328); test: BSK_BE3C_uPA: BioMAP Diversity Plus: BE3C Assay for urokinase plasminogen activator (uPA) Biomarker Activity (AID 2283038); conditions: primary human bronchial epithelial cells; actives raise or lower the signal;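 as to outcome: uPA protein level quantified by ELISA in cell cultures; uPA read one day after compound addition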
# Summary of the method: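 Measured by ELISA: uPA from human primary bronchial epithelial cells 24 h after chemical treatment. Values derive from bidirectional curve fitting with DMSO serving as negative control. Total protein by SRB staining in parallel wells flagged overt cytotoxicity.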
# [15] = read-out: Interleukin-6 (IL6), IL6 (gene 3569); test: BSK_CASM3C_IL6: BioMAP Diversity Plus: CASM3C Assay for Interleukin-6 (IL6) Biomarker Activity for (AID 2283040); conditions: primary human coronary artery smooth muscle cells; actives raise or lower the signal
# [16] = read-out: Tissue plasminogen activator (tPA), PLAT (gene 5327); test: BSK_BE3C_tPA: BioMAP Diversity Plus: BE3C Assay for Tissue plasminogen activator (tPA) Biomarker Activity (AID 2283041); conditions: primary human bronchial epithelial cells; actives raise or lower the signal;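 as to outcome: tPA level quantified by ELISA one day after compound addition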
# Summary of the method: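 Primary human lung bronchial epithelial cultures receive test chemical; after 24 h, tPA is quantified by ELISA, and gain or loss of signal is fitted bidirectionally relative to DMSO baseline.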
# [17] = BSK_4H_SRB: Viability Assessment in the BioMAP Diversity Plus: 4H Assay (AID 2283027); conditions: primary human endothelial cells (HUVEC);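 also: cells exposed to compound for 24 h before staining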;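 as to AC50: curves fitted both ways versus DMSO so AC50 may be loss or gain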
# Summary of the method: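 Human umbilical vein endothelial cells were dosed with chemical and, after 24 h, fixed with 10% TCA, stained with 0.1% sulforhodamine B, and read at 560 nm to give total protein as a cytotoxicity measure. Bidirectional fitting relative to DMSO control.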
# [18] = read-out: Transforming growth factor beta 1 (TGFb1), TGFB1 (gene 7040); test: BSK_BE3C_TGFb1: BioMAP Diversity Plus: BE3C Assay for Transforming growth factor beta 1 (TGFb1) Biomarker Activity (AID 2283036;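 also: TGF-b1 protein level measured by ELISA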); conditions: primary human bronchial epithelial cells; actives raise or lower the signal
# Summary of the method: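 Primary human lung bronchial epithelial cells; compound exposure 24 h; TGF-b1 by ELISA; bidirectional fit, DMSO baseline. Parallel SRB total-protein staining for cytotoxicity.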
# [19] = BSK_3C_Vis: BioMAP Diversity Plus: 3C Assay for Morphology Visualization (AID 2283025); conditions: primary human endothelial cells (HUVEC);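 also: fitted both ways so gain or loss versus DMSO counts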
# Summary of the method: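 Chemicals were added to primary human umbilical vein endothelium, cells were incubated 24 h, and morphology was then visualized by light microscopy. Gain or loss of signal was fitted bidirectionally relative to DMSO.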
# [20] = read-out: Urokinase-type plasminogen activator receptor (uPAR), PLAUR (gene 5329); test: BSK_BE3C_uPAR: BioMAP Diversity Plus: BE3C Assay for Urokinase-type plasminogen activator receptor (uPAR) Biomarker Activity (AID 2283039); conditions: primary human bronchial epithelial cells; actives raise or lower the signal;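 also: uPAR protein level measured by ELISA on the cells; cells exposed to compound for one day before measurement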
# Summary of the method: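 Human bronchial epithelial primary cells; chemical exposure 24 h; uPAR by ELISA; bidirectional fit vs DMSO control.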
# Sequence of human Vitamin D Receptor (VDR), VDR (gene 7421) (P11473 whole entry, looked up, the tested form may be a part): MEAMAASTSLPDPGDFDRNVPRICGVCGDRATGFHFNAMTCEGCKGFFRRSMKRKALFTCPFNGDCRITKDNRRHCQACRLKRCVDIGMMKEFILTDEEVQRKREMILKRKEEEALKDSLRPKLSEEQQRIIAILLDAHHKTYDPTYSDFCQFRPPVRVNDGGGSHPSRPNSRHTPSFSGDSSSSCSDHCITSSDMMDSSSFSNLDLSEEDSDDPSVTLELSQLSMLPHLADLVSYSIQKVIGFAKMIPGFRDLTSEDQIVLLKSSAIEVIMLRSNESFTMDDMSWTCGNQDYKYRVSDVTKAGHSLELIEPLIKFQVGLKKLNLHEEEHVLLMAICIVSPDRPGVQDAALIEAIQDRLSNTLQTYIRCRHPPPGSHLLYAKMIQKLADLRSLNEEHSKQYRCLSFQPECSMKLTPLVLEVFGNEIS
compound,measurement,setting,value
CCNc1cccc(C)c1,outcome,[1],inactive
same,outcome,[2],inactive
same,outcome,[3],inactive
same,outcome,[4],inactive
same,outcome,[5],inactive
same,outcome,[6],inactive
same,outcome,[7],inactive
same,outcome,[8],inactive
same,outcome,[9],inactive
same,outcome,[10],inactive
same,outcome,[11],inactive
same,outcome,[12],inactive
same,outcome,[13],inactive
same,outcome,[14],inactive
same,outcome,[15],inactive
same,outcome,[16],inactive
O=C(N[C@@H](Cc1ccccc1)[C@@H](O)C(=O)N1C[C@@H](O)[C@@H](O)C1)c1cc2cc(Cl)ccc2[nH]1,outcome,[1],inactive
same,outcome,[2],inactive
same,outcome,[3],inactive
same,outcome,[4],inactive
same,outcome,[17],inactive
same,outcome,[5],inactive
same,outcome,[6],inactive
same,outcome,[7],inactive
same,outcome,[8],inactive
same,outcome,[9],inactive
same,outcome,[10],inactive
same,outcome,[11],inactive
same,outcome,[12],inactive
same,outcome,[18],inactive
same,outcome,[13],inactive
same,outcome,[14],inactive
same,outcome,[15],inactive
same,outcome,[16],inactive
CCCCCCCCCCCCCO,outcome,[1],inactive
same,AC50,[2],32.1 µM (active)
same,AC50,[3],20.6 µM (active)
same,AC50,[4],35.1 µM (active)
same,AC50,[17],31.8 µM (active)
same,outcome,[5],inactive
same,outcome,[6],inactive
same,AC50,[7],38.9 µM (active)
same,AC50,[8],30.6 µM (active)
same,outcome,[9],inactive
same,AC50,[10],36.1 µM (active)
same,AC50,[11],29.7 µM (active)
same,outcome,[12],inactive
same,outcome,[18],inactive
same,outcome,[13],inactive
same,outcome,[14],inactive
same,outcome,[15],inactive
same,AC50,[16],26.9 µM (active)
CCc1c(C(=O)NN2CCCCC2)nn(-c2ccc(Cl)cc2Cl)c1-c1ccc(Br)cc1,outcome,[1],inactive
same,AC50,[2],9.03 µM (active)
same,outcome,[3],inactive
same,AC50,[4],2.66 µM (active)
same,AC50,[17],6.66 µM (active)
same,outcome,[5],inactive
same,outcome,[6],inactive
same,AC50,[7],6.58 µM (active)
same,AC50,[8],9.41 µM (active)
same,AC50,[9],11 µM (active)
same,AC50,[10],9.11 µM (active)
same,AC50,[11],24 µM (active)
same,outcome,[12],inactive
same,AC50,[13],11 µM (active)
same,AC50,[14],33.3 µM (active)
same,outcome,[15],inactive
same,AC50,[16],20 µM (active)
Oc1ccc2ccccc2c1N=Nc1ccccc1,outcome,[2],inactive
same,AC50,[3],3.97 µM (active)
same,outcome,[19],inactive
same,outcome,[4],inactive
same,outcome,[17],inactive
same,outcome,[5],inactive
same,outcome,[6],inactive
same,outcome,[7],inactive
same,outcome,[8],inactive
same,outcome,[9],inactive
same,AC50,[10],0.386 µM (active)
same,outcome,[11],inactive
same,outcome,[12],inactive
same,outcome,[18],inactive
same,outcome,[13],inactive
same,AC50,[14],2.47 µM (active)
same,outcome,[15],inactive
same,outcome,[16],inactive
CCOC(=O)CCC(=O)OCC,outcome,[2],inactive
same,outcome,[3],inactive
same,outcome,[19],inactive
same,outcome,[4],inactive
same,outcome,[17],inactive
same,outcome,[5],inactive
same,outcome,[6],inactive
same,outcome,[7],inactive
same,outcome,[8],inactive
same,outcome,[9],inactive
same,outcome,[10],inactive
same,outcome,[11],inactive
same,outcome,[12],inactive
same,outcome,[18],inactive
same,outcome,[13],inactive
same,outcome,[14],inactive
same,outcome,[20],inactive
same,outcome,[15],inactive
same,outcome,[16],inactive
Cc1ccccc1Cl,outcome,[2],inactive
same,outcome,[3],inactive
same,outcome,[19],inactive
same,outcome,[4],inactive
same,outcome,[17],inactive
same,outcome,[5],inactive
same,outcome,[6],inactive
same,outcome,[7],inactive
same,outcome,[8],inactive
same,outcome,[9],inactive
same,outcome,[10],inactive
same,outcome,[11],inactive
same,outcome,[12],inactive
same,outcome,[13],inactive
same,outcome,[14],inactive
same,outcome,[15],inactive
same,outcome,[16],inactive
